Potency, outcome and max response data for 31 compounds are collected here from PubChem BioAssay (NCATS).

Experiment [1] addresses Ubiquitin carboxyl-terminal hydrolase 1 (Homo sapiens) (UniProt O94782). Put plainly: Inhibitors of USP1/UAF1: Pilot qHTS (AID 504865). Also: nearly all actives have a fitted effect of over 35% in size. Also: potency is read from the fitted curve at half-maximal effect. Put shortly: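 1nM USP1/UAF1 + cpd, 15 min RT; start w/ Ub-Rho 150nM final; kinetic FL 480/540 nm, 6 reads q60 s. Buffer 50mM HEPES pH 7.8, 0.5mM EDTA, 1mM TCEP, 0.01% Tween-20, 0.1 mg/ml BSA.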
The target of experiment [2] is Estrogen receptor (Homo sapiens) (UniProt P03372). In words: qHTS assay for small molecule antagonists of estrogen receptor alpha signaling (AID 588513; active = well fitted curve in the direction sought with a large enough effect in the signal ratio, with a control signal flat, not every such curve was filed as active; the % refers to the signal ratio). Put shortly: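 Beta-lactamase reporter, antagonist mode, HEK 293 GripTite cells; 0.5nM E2 stimulus, 18 h, 37 C; CCF4 dye 2 h RT; fluorescence. IC50 and efficacy from Hill fits, normalized to E2 and DMSO.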
Estrogen receptor (Homo sapiens), sequence (P03372 whole entry, looked up): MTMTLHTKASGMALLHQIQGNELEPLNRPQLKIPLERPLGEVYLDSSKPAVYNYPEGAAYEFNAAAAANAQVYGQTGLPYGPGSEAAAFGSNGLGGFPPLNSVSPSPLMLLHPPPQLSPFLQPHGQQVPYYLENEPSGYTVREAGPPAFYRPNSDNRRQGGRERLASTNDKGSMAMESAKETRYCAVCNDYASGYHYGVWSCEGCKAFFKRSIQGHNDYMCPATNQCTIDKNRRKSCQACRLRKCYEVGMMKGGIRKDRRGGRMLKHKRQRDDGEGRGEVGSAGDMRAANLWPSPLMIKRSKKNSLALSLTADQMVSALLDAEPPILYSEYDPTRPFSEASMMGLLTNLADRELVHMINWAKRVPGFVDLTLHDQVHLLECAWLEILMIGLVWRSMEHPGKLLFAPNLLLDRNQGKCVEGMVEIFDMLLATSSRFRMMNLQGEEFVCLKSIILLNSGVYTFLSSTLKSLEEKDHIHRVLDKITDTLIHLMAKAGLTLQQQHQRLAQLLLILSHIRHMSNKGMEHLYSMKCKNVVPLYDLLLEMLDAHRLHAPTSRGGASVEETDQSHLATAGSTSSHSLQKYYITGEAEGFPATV
The target is the same in experiment [3]. In words: qHTS assay for small molecule agonists of estrogen receptor alpha signaling (AID 588514; calls by dose curve; also: nearly all actives have a fitted effect of over 70% in size). The method in brief:
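ER-alpha-UAS-bla GripTite HEK 293 cells in medium with 2% charcoal/dextran-treated FBS were treated with compound titrations at 37 C for 18 hrs; beta-lactamase reporter read by CCF4 fluorescence after 2 hrs at RT.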

The target of experiment [4] is Glucocorticoid receptor (Homo sapiens) (UniProt P04150). Put plainly: qHTS assay for small molecule antagonists of glucocorticoid receptor signaling (AID 588533; active = well fitted inhibition curve with a large enough effect in the signal ratio, with a control signal flat, not every such curve was filed as active; the % refers to the signal ratio;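 also: cells stimulated with 2 nM dexamethasone as agonist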). The method in brief: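 Antagonist-mode qHTS: compound titrations added to GRE-bla HeLa cells, then dexamethasone 2 nM final; 18 h, 37 C. CCF4 FRET fluorescence normalized to dexamethasone and DMSO; IC50 from Hill fit.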
Glucocorticoid receptor (Homo sapiens), sequence (P04150 whole entry, looked up): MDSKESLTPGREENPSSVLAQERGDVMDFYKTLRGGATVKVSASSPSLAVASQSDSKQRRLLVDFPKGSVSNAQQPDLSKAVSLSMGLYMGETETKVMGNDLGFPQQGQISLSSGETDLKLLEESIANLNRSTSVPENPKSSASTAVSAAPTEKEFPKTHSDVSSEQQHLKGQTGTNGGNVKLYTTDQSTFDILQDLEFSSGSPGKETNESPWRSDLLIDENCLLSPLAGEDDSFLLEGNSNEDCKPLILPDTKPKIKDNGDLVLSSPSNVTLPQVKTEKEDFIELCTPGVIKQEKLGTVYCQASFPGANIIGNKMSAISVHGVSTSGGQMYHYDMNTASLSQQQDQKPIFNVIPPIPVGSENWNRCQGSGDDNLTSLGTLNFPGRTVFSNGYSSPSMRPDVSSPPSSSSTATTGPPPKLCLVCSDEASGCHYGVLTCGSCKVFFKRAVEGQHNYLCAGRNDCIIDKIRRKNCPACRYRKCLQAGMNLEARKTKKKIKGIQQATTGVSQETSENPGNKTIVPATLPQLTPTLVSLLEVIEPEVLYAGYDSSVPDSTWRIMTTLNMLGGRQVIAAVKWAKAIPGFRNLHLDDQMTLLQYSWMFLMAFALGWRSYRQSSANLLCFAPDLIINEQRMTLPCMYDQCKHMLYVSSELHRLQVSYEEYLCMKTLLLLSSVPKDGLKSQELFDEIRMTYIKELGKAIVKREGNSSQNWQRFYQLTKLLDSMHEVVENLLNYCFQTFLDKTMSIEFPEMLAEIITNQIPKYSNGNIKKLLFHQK

Experiment [5] in a line: qHTS assay for small molecule antagonists of peroxisome proliferator-activated receptor delta signaling (AID 588535; active = well fitted inhibition curve with a large enough effect in the signal ratio, with a control signal flat, not every such curve was filed as active; the % refers to the signal ratio;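 as to max response: cells co-treated with a PPAR-delta agonist as stimulator during compound exposure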). The note with it: HEK293T PPARd-UAS-bla, beta-lactamase FRET ratio, 18 h; 460 nm channel. The method in brief:
(§1)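 GeneBLAzer PPAR-delta-UAS-bla HEK293T cells in medium with 2% charcoal/dextran FBS were preincubated 5 hrs at 37 C, then given compounds, incubated 18 hrs at 37 C, and read by CCF4 beta-lactamase fluorescence; IC50 from Hill fits.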

For experiment [6], the target named is Peroxisome proliferator-activated receptor delta (Homo sapiens) (UniProt Q03181). The description is as above. Put shortly:
as §1

Experiment [7] addresses Bile acid receptor (Homo sapiens) (UniProt Q96RI1). In words: qHTS assay for small molecule antagonists of farnesoid X receptor signaling (AID 588526; calls by dose curve). Put shortly: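 Concentration-response titrations were fitted to the Hill equation for half-maximal inhibition and maximal response, with data normalised to 50 uM chenodeoxycholic acid and DMSO control wells. Cells: FXR-UAS-bla HEK293T, dialyzed FBS.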

For experiment [8], the target named is DNA dC->dU-editing enzyme APOBEC-3G (Homo sapiens) (UniProt Q9HC16). Put plainly: qHTS for inhibitors of Vif-A3G interactions: Validation (AID 588379). The method in brief:
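HeLa cells stably expressing Vif and A3G-eYFP, 700 cells/well, incubated overnight at 37 deg C, then exposed to compound overnight at 37 deg C. Inhibition of Vif-mediated degradation read as increased yellow fluorescence (Ex 488/Em 500-530) by laser-scanning cytometry.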

“And” between values parts separate entries of the source, which are not always exact repeats. Equal values may be shown once. Inconclusive results are not listed. A call without a number means that no potency is given here. The source made the active and inactive calls. Unless noted, calls follow the shape of the dose curve; as a rule, active = well fitted inhibition curve with a large enough effect; inconclusive = small, poorly fitted or top-dose-only effect; inactive = flat fitted curve, though single readings scatter.

Peroxisome proliferator-activated receptor delta (Homo sapiens), sequence (Q03181 whole entry, looked up): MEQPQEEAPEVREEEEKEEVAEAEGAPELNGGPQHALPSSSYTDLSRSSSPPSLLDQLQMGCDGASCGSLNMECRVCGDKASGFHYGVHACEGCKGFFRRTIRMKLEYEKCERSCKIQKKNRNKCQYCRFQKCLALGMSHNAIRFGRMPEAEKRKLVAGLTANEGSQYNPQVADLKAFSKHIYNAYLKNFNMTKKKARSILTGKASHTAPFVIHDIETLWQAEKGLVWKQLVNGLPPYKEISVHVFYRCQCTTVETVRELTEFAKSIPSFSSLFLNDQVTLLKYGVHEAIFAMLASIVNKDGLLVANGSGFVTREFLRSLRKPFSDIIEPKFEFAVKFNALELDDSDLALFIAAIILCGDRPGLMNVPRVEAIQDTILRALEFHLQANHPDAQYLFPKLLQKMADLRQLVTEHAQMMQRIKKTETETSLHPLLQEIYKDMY
Bile acid receptor (Homo sapiens), sequence (Q96RI1 whole entry, looked up): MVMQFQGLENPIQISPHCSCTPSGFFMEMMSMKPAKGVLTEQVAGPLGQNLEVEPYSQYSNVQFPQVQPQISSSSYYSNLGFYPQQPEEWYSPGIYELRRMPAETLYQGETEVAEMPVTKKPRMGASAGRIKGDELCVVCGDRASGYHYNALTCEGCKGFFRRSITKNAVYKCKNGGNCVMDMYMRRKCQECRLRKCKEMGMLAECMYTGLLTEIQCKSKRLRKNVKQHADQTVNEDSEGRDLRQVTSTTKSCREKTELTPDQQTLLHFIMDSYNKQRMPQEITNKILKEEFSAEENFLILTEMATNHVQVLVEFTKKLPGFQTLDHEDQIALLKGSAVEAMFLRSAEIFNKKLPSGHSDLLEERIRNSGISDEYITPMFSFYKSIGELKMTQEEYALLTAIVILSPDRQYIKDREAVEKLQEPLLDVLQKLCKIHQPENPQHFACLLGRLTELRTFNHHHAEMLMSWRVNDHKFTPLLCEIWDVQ
Ubiquitin carboxyl-terminal hydrolase 1 (Homo sapiens), sequence (O94782 whole entry, looked up): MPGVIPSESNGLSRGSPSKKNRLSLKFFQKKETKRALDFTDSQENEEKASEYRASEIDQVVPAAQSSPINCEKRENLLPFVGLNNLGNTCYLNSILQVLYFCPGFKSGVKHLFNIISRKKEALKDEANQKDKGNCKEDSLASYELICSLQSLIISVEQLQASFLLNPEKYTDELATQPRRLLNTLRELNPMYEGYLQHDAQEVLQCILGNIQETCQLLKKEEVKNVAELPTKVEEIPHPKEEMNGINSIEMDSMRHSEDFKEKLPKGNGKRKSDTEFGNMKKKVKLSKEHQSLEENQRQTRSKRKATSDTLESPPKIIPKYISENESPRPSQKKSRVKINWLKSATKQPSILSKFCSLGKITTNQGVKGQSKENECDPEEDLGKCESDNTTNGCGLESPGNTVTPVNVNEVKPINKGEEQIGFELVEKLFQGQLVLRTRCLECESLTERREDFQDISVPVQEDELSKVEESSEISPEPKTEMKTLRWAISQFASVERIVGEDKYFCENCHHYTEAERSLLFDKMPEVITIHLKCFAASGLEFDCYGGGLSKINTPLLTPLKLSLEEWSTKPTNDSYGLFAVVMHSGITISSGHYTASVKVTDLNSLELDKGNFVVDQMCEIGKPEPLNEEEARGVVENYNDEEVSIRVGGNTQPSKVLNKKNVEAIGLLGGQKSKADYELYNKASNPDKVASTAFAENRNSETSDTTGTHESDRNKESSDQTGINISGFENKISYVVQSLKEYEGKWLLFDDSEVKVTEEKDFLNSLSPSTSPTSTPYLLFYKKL
DNA dC->dU-editing enzyme APOBEC-3G (Homo sapiens), sequence (Q9HC16 whole entry, looked up): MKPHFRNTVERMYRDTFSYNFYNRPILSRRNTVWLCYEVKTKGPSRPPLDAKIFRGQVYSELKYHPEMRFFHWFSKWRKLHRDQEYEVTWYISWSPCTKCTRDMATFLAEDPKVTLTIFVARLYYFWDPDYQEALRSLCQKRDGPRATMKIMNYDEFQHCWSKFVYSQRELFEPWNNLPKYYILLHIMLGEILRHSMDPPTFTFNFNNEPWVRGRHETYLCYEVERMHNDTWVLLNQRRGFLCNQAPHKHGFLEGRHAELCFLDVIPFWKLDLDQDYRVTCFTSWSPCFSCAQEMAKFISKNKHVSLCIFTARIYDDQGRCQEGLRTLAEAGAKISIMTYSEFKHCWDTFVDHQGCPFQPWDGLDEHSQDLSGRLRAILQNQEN

As for `CCN(C)C(=O)Oc1cccc([C@H](C)N(C)C)c1`, the Potency result in experiment [1] is “inactive”.
With `O=C(O)c1cccnc1`, the Potency entry in experiment [1] was “inactive”.
On to `C#CCN[C@@H]1CCc2ccccc21`, for which the Potency result in experiment [1] was “inactive”.
As to `CCCCOc1ccc(CC(=O)NO)cc1`, in experiment [1], the Potency entry was “inactive”.
For `CC(C)(C#N)c1cc(Cn2cncn2)cc(C(C)(C)C#N)c1`, in experiment [1], the Potency entry was “inactive”.
The same measure, in the same setting: to `CCn1cc(C(=O)O)c(=O)c2cc(F)c(N3CCNCC3)nc21` belongs “inactive”; to `NC(=O)c1cccnc1`, “inactive”; to `O=S(=O)(O)CCS`, “inactive”.
Consider `COC(=O)Nc1nc2ccc(C(=O)c3ccccc3)cc2[nH]1`, for which the Potency entry in experiment [1] is “inactive”.
With `COc1cc(NS(=O)(=O)c2ccc(N)cc2)nc(OC)n1`, in experiment [1], the Potency entry is “inactive”.
Same read-out and setting: to `COc1ccc(C(=O)CC(=O)c2ccc(C(C)(C)C)cc2)cc1` belongs “inactive”.
Turning to `NNC(=O)c1ccncc1`, the Potency entry in experiment [1] and in experiment [2] was “inactive” each time. The outcome in experiment [3], in experiment [4] and in experiment [6] was inactive. The max response in experiment [5] is 0.593%.
`CCc1cc(C(N)=S)ccn1`: in experiment [1], the Potency entry is “inactive”. The call in experiment [4] and in experiment [6] was inactive. The max response in experiment [5] was -62.7% and 18.6%.
Take `N=C(N)c1ccc(OCCCCCOc2ccc(C(=N)N)cc2)cc1`: the Potency entry in experiment [1] and in experiment [2] was “inactive” throughout. In addition, the result in experiment [3], in experiment [4] and in experiment [6] was inactive. The max response in experiment [5] is -25.7%.
For `Nc1nc(N)nc(-c2cc(Cl)ccc2Cl)n1`, the Potency entry in experiment [1] was “inactive”.
Consider `Cc1cc(NS(=O)(=O)c2ccc(N)cc2)no1`, for which the outcome in experiment [7] and in experiment [4] was inactive.
On to `CC(=O)Oc1ccccc1C(=O)Nc1ncc([N+](=O)[O-])s1`, for which the Potency result in experiment [1] and in experiment [2] was “inactive” each time. The max response in experiment [5] was -31.7%. Further, the compound was called inactive in experiment [6].
Turning to `CCOC(=O)c1ccc(OC(=O)CCCCCN=C(N)N)cc1`, the Potency entry in experiment [1] was “inactive”. The compound was classed as inactive in experiment [8].
Regarding `O=C(O)c1cc(=O)[nH]c(=O)[nH]1`, the Potency result in experiment [1] and in experiment [2] was “inactive” each time.
As for `CCCc1nc(C)c2c(=O)[nH]c(-c3cc(S(=O)(=O)N4CCN(CC)CC4)ccc3OCC)nn12`, the Potency entry in experiment [1] was “inactive”.
As for `NC(N)=NC(N)=NCCc1ccccc1`, the Potency entry in experiment [1] and in experiment [2] was “inactive” in each case. Moreover, the call in experiment [3] and in experiment [6] was inactive. For the same compound, the max response in experiment [5] was -11.9% and 9.95%.
Turning to `COc1nc(N)nc2c1ncn2[C@@H]1O[C@H](CO)[C@@H](O)[C@@H]1O`, the Potency in experiment [1] is 22.4 µM (active).
Same read-out and setting: the entry for `CN1CCN(c2c(F)cc3c(=O)c(C(=O)O)cn4c3c2OCN4C)CC1` is “inactive”; for `O=P(O)(O)C(O)(Cc1cccnc1)P(=O)(O)O` it is “inactive”.
For the compound `COc1cc([C@@H]2c3cc4c(cc3[C@H](O)[C@H]3COC(=O)[C@H]23)OCO4)cc(OC)c1OC`, the result in experiment [8] was inactive.
For `CC1=NN(c2ccccc2)C(=O)C1`, the Potency entry in experiment [1] and in experiment [2] was “inactive” each time. Further, the outcome in experiment [8], in experiment [3], in experiment [7], in experiment [4] and in experiment [6] was inactive. Also, the max response in experiment [5] was -24.3%.
For the compound `CC[C@H](C)C(=O)O[C@H]1C[C@@H](C)C=C2C=C[C@H](C)[C@H](CC[C@@H]3C[C@@H](O)CC(=O)O3)[C@H]21`, the Potency result in experiment [2] is “inactive”. The outcome in experiment [3] was inactive.
In the case of `Cn1nnc2c(C(N)=O)ncn2c1=O`, the Potency result in experiment [1] was “inactive”.
In the case of `Cc1ncc([N+](=O)[O-])n1CCO`, the Potency result in experiment [1] and in experiment [2] was “inactive” each time. Besides, the compound was classed as inactive in experiment [3] and in experiment [6]. For the same compound, the max response in experiment [5] was -0.982%.
For `O=C(N[C@H](CO)[C@H](O)c1ccc([N+](=O)[O-])cc1)C(Cl)Cl`, the Potency entry in experiment [1] and in experiment [2] was “inactive” each time. For the same compound, the compound was classed as inactive in experiment [8] and in experiment [6]. The max response in experiment [5] was -4.34% and 5.8%.
`O=S(=O)(c1cccc2cnccc12)N1CCCNCC1`: the Potency result in experiment [1] was “inactive”. Moreover, the outcome in experiment [8] was inactive.
